Assay results: PubChem BioAssay (NCI)
Compounds without any hit were thinned out: in the full panel of roughly 83,000, 20% have a hit.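 Cell lines were cultured in 96-well plates, exposed to a single compound concentration, and assessed for percent growth 48 hours later.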 Calls of active or inactive are those of the source. How the source made its calls: active means growth percent below 10; inactive means the rest.

Experiments:
Experiment in all cases: NCI-60 one-dose screen, 48 h (100 = growth as untreated, 0 = no growth, -100 = all killed)
[1] = system: RPMI-8226 leukemia; conditions: 10 µM unless noted
[2] = system: OVCAR-8 ovarian; conditions: 10 µM unless noted
[3] = system: OVCAR-5 ovarian; conditions: 10 µM unless noted
[4] = system: OVCAR-4 ovarian; conditions: 10 µM unless noted
[5] = system: SK-OV-3 ovarian; conditions: 10 µM unless noted
[6] = system: IGROV1 ovarian; conditions: 10 µM unless noted
[7] = system: OVCAR-3 ovarian; conditions: 10 µM unless noted
[8] = system: HS 578T breast; conditions: 10 µM unless noted
[9] = system: NCI/ADR-RES ovarian; conditions: 10 µM unless noted
[10] = system: T-47D breast; conditions: 10 µM unless noted
[11] = system: BT-549 breast; conditions: 10 µM unless noted
[12] = system: MDA-MB-435 melanoma; conditions: 10 µM unless noted
[13] = system: SW-620 colon; conditions: 10 µM unless noted
[14] = system: HCT-116 colon; conditions: 10 µM unless noted
[15] = system: HCC-2998 colon; conditions: 10 µM unless noted
[16] = system: KM12 colon; conditions: 10 µM unless noted
[17] = system: MCF7 breast; conditions: 10 µM

Measured: growth

COc1ccc(/C=C2\CCC/C(=C\c3ccc(OC)c(OC)c3)C2=O)cc1OC
active: [1] -4.53% | [2] 2.04% | [4] -0.91% | [6] 4.96% | [12] -8.1% | [13] -21.7% | [14] -68.3% | [15] -30.1% | [16] -75.2%
inactive: [3] 41% | [5] 29.7% | [7] 13.8% | [8] 41.2% | [9] 11% | [10] 19.3% | [11] 13%

COc1cc(CNC(=O)c2ccsc2Nc2ccnc(C(F)(F)F)c2)ccc1O
inactive: [1] 91% | [2] 102% | [3] 107% | [4] 105% | [5] 97.3% | [6] 105% | [7] 105% | [8] 104% | [9] 95.4% | [10] 98.7% | [11] 103% | [12] 101% | [13] 100% | [17] 113% | [14] 101% | [16] 104%

O=c1cc(NC2CCN(CCCc3ccccc3)CC2)c2cc(Cl)ccc2o1
inactive: [3] 30.5% | [4] 12.7% | [11] 17.8%
active: [1] -8.63% | [2] -0.533% | [5] 4.31% | [6] -4.09% | [7] -16.6% | [8] 2.69% | [9] 6.68% | [10] 4.55% | [12] -8.02% | [13] 6.98% | [17] 3.46% | [14] 8.12% | [16] 0.149%

O=c1oc2ccc(Cl)cc2c(=O)n1-c1ccc(Cl)cc1F
active: [1] -28.5% | [2] 8.62% | [5] -2.36% | [7] 5.29% | [8] -5.3% | [9] 6.2% | [10] -12% | [12] -5.48% | [13] 9.15% | [17] 0.727% | [14] 2.58%
inactive: [3] 24.6% | [4] 11% | [6] 14.3% | [15] 10.7%

COc1ccc(-c2nc(-c3ccccc3)c(-c3ccccc3)[nH]2)cc1OC1CCCCC1
inactive: [1] 58.9% | [2] 86.7% | [3] 96.6% | [4] 74.2% | [5] 98.9% | [6] 102% | [7] 72.6% | [8] 91.2% | [9] 87.7% | [10] 82.6% | [11] 118% | [12] 84.8% | [13] 88.8% | [17] 73.6% | [14] 88.4% | [16] 89.3%

COc1c(B(O)O)cccc1-c1nc2ccc3[nH]ncc3c2c2c1C1CCC2C1 (stereo not drawn)
inactive: [1] 39.7% | [2] 59.9% | [3] 113% | [4] 115% | [5] 39.8% | [6] 76.1% | [7] 59% | [8] 40.8% | [9] 78.8% | [10] 101% | [12] 65.8% | [13] 34.3% | [17] 61.8% | [14] 20.5% | [15] 110%

CCOC(=O)c1ccc(N=Cc2sc(=O)[nH]c2O)cc1
inactive: [1] 101% | [2] 92.1% | [3] 102% | [4] 100% | [5] 91.6% | [6] 87.1% | [7] 103% | [8] 88.1% | [9] 96.8% | [10] 92.3% | [11] 101% | [12] 103% | [13] 100% | [17] 92% | [14] 107% | [16] 103%

O=C(Nc1ncc(Cc2cccc(C(F)(F)F)c2)s1)C1COc2ccccc2O1 (stereo not drawn)
inactive: [1] 76.9% | [2] 89.9% | [3] 87.4% | [4] 84.6% | [5] 100% | [6] 86.8% | [7] 90.6% | [8] 65.4% | [9] 87.3% | [10] 67.1% | [12] 59.1% | [13] 81% | [17] 81.8% | [14] 83.3% | [15] 98.5% | [16] 76%

COc1ccc(C(O)(CCC(C)C)C(CN2CCOCC2)c2ccc(Cl)cc2)cc1 (stereo not drawn)
inactive: [1] 46.8% | [2] 67.1% | [3] 103% | [4] 84.6% | [5] 97.7% | [6] 85.1% | [8] 103% | [9] 29.4% | [10] 87.5% | [11] 62.2% | [13] 28.5% | [17] 55.6% | [14] 26.6% | [15] 64.6% | [16] 48%
active: [7] 6.49%

CN1CCN(c2nc(Nc3ccc(O)cc3)nc3ccccc23)CC1
inactive: [1] 32.7% | [2] 30.1% | [3] 82.5% | [4] 82.9% | [5] 57.2% | [6] 52.1% | [7] 59.5% | [8] 89.2% | [9] 51.1% | [10] 82.2% | [11] 70.8% | [13] 57.2% | [17] 44.9% | [14] 94.6% | [15] 46.1% | [16] 65.6%
